Reference: PubChem BioAssay AID2284352 (EPA ToxCast)
Records with an inconclusive call do not appear. The source made the active and inactive calls. How the source made its calls: active means hit-call score of the fitted dose curve at least 0.9, where 1 is the maximum; inconclusive means response in the unintended direction; inactive means score below 0.9.

test system: rainbow trout Peroxisome Proliferator-activated Receptor gamma (PPARg), gene 110528708; experiment: ATG_rtPPARg_EcoTox2: Attagene TRANS-FACTORIAL EcoTox-2 HepG2 Assay for rainbow trout Peroxisome Proliferator-activated Receptor gamma (PPARg)
Protocol: ATG_EcoTox2 is a cell-based, multiplexed assay created by modifying the existing Attagene TRANS-FACTORIAL system to include a panel of nuclear receptors from some or all the following species: human (Homo sapiens), african clawed frog (Xenopus laevis), rainbow trout (Oncorhynchus mykiss), japanese medaka (Oryzias latipes), and zebrafish (Danio rerio). The ECOTOX2-FACTORIAL format uses HepG2, a human liver cell line, with measurements taken at 24 hours after chemical dosing in a 24-well plate. ATG_rtPPARg_EcoTox2 is one of 29 assay components calculated in the ATG_EcoTox2 assay. It is designed to make measurements of mRNA induction, a form of inducible reporter, as detected with fluorescence intensity signals by Reverse transcription polymerase chain reaction (RT-PCR) and Capillary electrophoresis technology.The assay endpoint ATG_rtPPARg_EcoTox2 was analyzed in the positive analysis fitting direction relative to DMSO as the negative control and baseline of activity. Using a type of inducible reporter, measures of mRNA for gain-of-signal activity can be used to understand the reporter gene at the transcription factor-level as they relate to the gene PPARg. Furthermore, this assay endpoint can be referred to as a primary readout, because this assay has produced multiple assay endpoints where this one serves a reporter gene function. To generalize the intended target to other relatable targets, this assay endpoint is annotated to the nuclear receptor intended target family, where the subfamily is non-steroidal.
Human liver HepG2 cells are transiently transfected with multiple reporter transcription units (MRTUs) in 6-well plates using FuGene 6 reagent (Roche; 3 ml FuGene/1 mg DNA). The MRTU constructs are regulated by a cis-regulating element (promoter). Each RTU expresses a GAL4-UAS that regulates the transcription of a nearby target reporter gene sequence. A major difference between the CIS and TRANS system is that in CIS activities of endogenous TFs are measured, whereas the TRANS assay evaluates changes in activities of exogenous, chimeric NR-Gal4 proteins. […] At the end of 24 hour incubation, total RNA was isolated using TriZol reagent (Invitrogen). The isolated RNA is then reverse-transcribed using oligo(dT) primer and Mo-MLV reverse transcriptase (Invitrogen) with DNAse I (Ambion) treatment for 30 min. The one-tenth of the produced cDNA was amplified by PCR using Taq DNA polymerase (Invitrogen) and two reporter sequence-specific primers. […] The fragments were purified using Qiaquick PCR columns (Qiagen), analyzed on an ABI 3130xL genetic analyzer (Applied Biosystems) with peak positions identified by using a set of X-rhodamine (ROX)-labeled MapMarker1000 molecular weight standards (BioVentures). […]

**Q.** `C[C@]12C=CC(=O)C=C1CC[C@@H]1[C@@H]2C(=O)C[C@@]2(C)[C@H]1CC[C@]2(O)C(=O)CO` was tested. Which outcome did it give?
**A.** The outcome was “inactive”.

**Q.** How did the outcome turn out when `CC(C)(Oc1ccc(Cl)cc1)C(=O)O` was run?
**A.** Its outcome is “inactive”.

**Q.** With `Cc1ccc(C)c(OCCCC(C)(C)C(=O)O)c1` as the molecule, how does the outcome read?
**A.** The outcome was “inactive”.

**Q.** Which outcome does the source give for `CC(C)OC(=O)C(C)(C)Oc1ccc(C(=O)c2ccc(Cl)cc2)cc1` here?
**A.** The outcome was “inactive”.
